Compound activity as filed in PubChem.
The list is not random: actives were taken first. Their share in the collection is about 6.2%.
RORg inh – inhibitors of mouse ROR gamma transcriptional activity. P51450. Drosophila S2 Gal4-RORgamma UAS-luciferase reporter, 20 h. Potency, µM (top dose mostly 53.6 µM), for the others: at the top dose activity change, negative = inhibition, actives largely listed as inhibitors. actives 5.4% (n = 310,000). AID 2551; further: nearly all actives have a fitted effect of over 60% in size
Target sequence (P51450 whole entry, looked up, the tested form may be a part): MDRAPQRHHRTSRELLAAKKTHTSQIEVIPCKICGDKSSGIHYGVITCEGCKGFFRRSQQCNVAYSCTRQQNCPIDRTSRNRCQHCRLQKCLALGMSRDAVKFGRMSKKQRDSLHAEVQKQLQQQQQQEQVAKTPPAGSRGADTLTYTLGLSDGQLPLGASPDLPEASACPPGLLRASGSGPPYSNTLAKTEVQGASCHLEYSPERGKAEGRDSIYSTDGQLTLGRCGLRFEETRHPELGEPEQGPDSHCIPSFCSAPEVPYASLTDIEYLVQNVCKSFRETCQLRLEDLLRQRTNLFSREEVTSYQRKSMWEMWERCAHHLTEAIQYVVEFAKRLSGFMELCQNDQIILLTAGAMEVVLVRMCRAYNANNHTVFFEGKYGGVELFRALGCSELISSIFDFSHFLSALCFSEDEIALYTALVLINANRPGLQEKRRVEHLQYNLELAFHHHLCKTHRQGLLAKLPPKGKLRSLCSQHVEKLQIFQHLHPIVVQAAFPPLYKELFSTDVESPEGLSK
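Stably transfected Drosophila Schneider cells are the test system, with ROR gamma fused to Gal4 and luciferase under UAS control; luminescence is read after 20 hr of 700 uM copper sulfate induction at ambient temperature.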
Luc counter – Kinase-Glo luciferase inhibition (counter-screen) | Q27757 | Kinase-Glo luciferase, ATP luminescence, 8 min | Potency, µM (highest dose often 38.3 µM), for inactives: at the top dose activity change, negative = inhibition, usual class: inhibitors | actives 0.28% (n = 200,000) | AID 1379; further: nearly all actives have a fitted effect of over 60% in size
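Luminescence was the read-out, taken after 8-minute incubation at ambient temperature. Luciferase turned over luciferin with 10 uM ATP in imidazole pH 7.2 buffer containing KCl, MgCl2, Tween 20 and BSA.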
Gal4-VP16 FLuc – Gal4-VP16 reporter inhibition counter-screen; Drosophila S2 Gal4-VP16 UAS-luciferase, luminescence, 20 h; Potency, µM (top dose mostly 53.6 µM), inactives show at the top dose activity, negative = inhibition, most hits filed as inhibitors; actives 3.5% (n = 310,000); AID 2546;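 further: Gal4-VP16 expression switched on by copper sulfate through the metallothionein promoter; nearly all actives have a fitted effect of over 50% in size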
An asterisk follows results filed as active; ? = inconclusive; . = not tested or not shown; ! = not active in a repeat; [ ] = remark or other dose. The call rests on the fitted dose curve; in most records, active means well fitted curve in the direction sought with a large enough effect; inconclusive means small, poorly fitted or top-dose-only effect, or another doubt; inactive means no such curve, though single readings can be large; an effect the other way counts as inactive or inconclusive. On the % scale 0 is the no-effect control and ±100 the full control effect; potency means the concentration at half of the fitted maximal effect.

SMILES | RORg inh | Luc counter | Gal4-VP16 FLuc
COc1cc(/C=N/N2C(=O)CSC2=S)ccc1O | 2.8% | -2.7% | 1.0%
C[C@H](NC(=O)c1nc[nH]c1C(=O)NC1CCN(C(=O)OC(C)(C)C)CC1)C(=O)OC(C)(C)C | ? | . | 11.2µM*
Cc1[nH]c2ccccc2c1C(=O)CN1CC(C)OC(C)C1 (stereo not given) | -5.2% | . | 0.0%
O=C1CS(=O)(=O)c2ccccc2N1 | 1.8% | . | -3.8%
O=C(CCCN1C(=O)/C(=C/c2ccco2)SC1=S)Nc1cccc(C(=O)O)c1 | -10.6% | . | -24.8%
S=C(NCC1CCCO1)Nc1ccccc1 (stereo not given) | 11.2µM* | 5.8% | -3.1%
CCOc1cccc(C(=O)Nc2ccccc2C(=O)N2CCOCC2)c1 | -2.5% | . | -2.9%
COc1ccc(C(=O)NC(=S)NNC(=O)CNC(=O)C2CCCCC2)cc1 | -41.6% | -0.4% | -10.9%
CC(=O)c1c(C)[nH]c(C(=O)NCCc2c[nH]c3ccccc23)c1C | -2.0% | . | -13.5%
Cc1ccc(C(=O)NC(=S)Nc2ccc(S(=O)(=O)N3CCN(C)CC3)cc2)cc1 | 11.2µM* | 0.0% | -7.1%
OC1C=C2CCN3Cc4cc5c(cc4C(C1O)C23)OCO5 (stereo not given) | ? | -6.2% | 11.2µM*
O=C(O)c1ccc(/C=N/n2c(C3CCCCC3)n[nH]c2=S)cc1 | -21.2% | . | -0.1%
CC(/C=C/c1ccco1)=N\NC(=O)COc1ccc(C)c(C)c1 | ? | -4.0% | 8.91µM*
COc1ccc2[nH]c(C)c(CCNC(=S)Nc3cccc(C)c3C)c2c1 | 7.08µM* | 1.6% | ?
O=C(/C=C/c1ccccc1)NC(NC(=S)Nc1ccc(Cl)cc1Cl)C(Cl)(Cl)Cl (stereo not given) | ? | -2.0% | 5.01µM*
CC12CC3(C)CC(C)(C1)CC(C(=O)NCC(=O)O)(C2)C3 | 27.9% | 3.2% | 2.9%
COC(F)(F)C(Cl)Cl | 7.1% | . | -3.0%
Cc1ccccc1NC(=O)COC(=O)/C=C/c1cn(-c2ccccc2)nc1-c1cccnc1 | 14.6% | -0.9% | -5.6%
COC(=O)c1cccc(NC(=S)NCc2ccc(F)cc2)c1 | 10µM* | -2.1% | ?
CC(C)c1ccc(/C=C2\SC(=S)N(CCC(=O)N3CCCCC3CCO)C2=O)cc1 (stereo not given) | 10µM* | . | ?
C[C@@H](CN1C(=O)C(=O)NC[C@@H]1C)NC(=O)CC12CC3CC(CC(C3)C1)C2 | 2.5% | . | -5.1%
Cc1cc(=O)oc2cc(OCC(=O)N/N=C/c3cc([N+](=O)[O-])ccc3O)ccc12 | 1.26µM* | 2.5% | 2.24µM*
Cc1cccn2c1nc(=S)n2C(=O)c1ccco1 | 6.5% | ? | -6.4%
O=C(Nc1ccc(NC(=O)C2CC2)nc1)c1ccco1 | ? | -7.1% | 1.0%
CC(=O)Oc1cc(OC(C)=O)c2c(c1)OC(c1ccc(OC(C)=O)c(OC(C)=O)c1)C(OC(C)=O)C2 (stereo not given) | 0.3% | -0.6% | 15.8µM*!
SMILES | RORg inh | Luc counter | Gal4-VP16 FLuc
CCCc1nnc(NC(=O)CC(C)c2ccccc2)s1 (stereo not given) | 32.4% | . | -5.9%
Nc1nc2ccccc2n1C(=O)c1ccc(F)cc1 | 2.24µM* | ? | 11.2µM*
CN(C(=S)Nc1ccc(Oc2ccccc2)cc1)C1CCCCC1 | -42.4%[10 µM] | -4.0% | ?
CC(C)NC(=O)c1ccc(N(Cc2ccccc2)S(C)(=O)=O)cc1 | 10.9% | . | -4.1%
O=C(CCOc1ccccc1F)N1CCN(c2ccccc2O)CC1 | ? | -2.8% | 17.5%[10 µM]
C/C(=N\O)c1cccc[n+]1Cc1ccccc1 | . | -4.1%[7.66 µM] | .
CCOC(=O)c1c(NC(=O)CCC(=O)O)sc2c1CCCCC2 | 24.5% | -2.5% | -6.6%
Cc1cc(NC(=O)CSc2nc(=O)cc(N)n2-c2ccc(C)c(C)c2)no1 | -25.2% | . | -10.6%
COc1ccc(/C=C/C(=O)c2ccccc2O)cc1 | ? | ? | -11.4%[10 µM]
CCOC(=O)C1(CCc2ccccc2)CCN(C(=O)CN2C(=O)CSC2=O)CC1 | 13.8% | -2.8% | -15.2%
O=C(OCC(=O)c1cccs1)c1ccccc1 | -3.2% | 8.91µM* | -1.0%
Cc1cccc(-c2n[nH]c(=S)n2/N=C/c2ccc(C)o2)c1 | ? | 1.7% | 11.2µM*
Cc1oc(-c2ccc(F)cc2)nc1CN(Cc1ccccn1)CC1CCCO1 (stereo not given) | -35.4% | -0.7% | 5.4%
CCOc1cc(/C=C2\SC(=O)N(c3ccc(O)cc3)C2=O)ccc1O | -15.4% | . | -7.5%
Cc1nn(CC2CC2)c(=O)n1-c1ccccc1 | -14.3% | 0.3% | 0.4%
CCN(CC)S(=O)(=O)c1ccc(O)c(C(=O)OCC(=O)N2c3ccccc3CC2C)c1 (stereo not given) | 14.4% | . | -0.2%
CC1=NN(C(=O)c2csc(C)c2)C(O)(C(F)(F)F)C1 (stereo not given) | 3.55µM* | -0.2% | 5.62µM*
CN(C)S(=O)(=O)c1cccc(COC(=O)C2=COCCO2)c1 | 12.9% | 5.0% | -17.3%
CCCS(=O)(=O)c1nc(S(=O)(=O)c2ccc(C)cc2)c(N2CCCC2)s1 | -15.1% | 0.1% | -1.1%
Cn1c(SCC(=O)NC(=O)NCc2ccco2)nnc1C(F)(F)F | 4.1% | -3.6% | 4.5%
Cc1cc2ccc(OC(=O)c3ccc(N=C(N)N)cc3)cc2oc1=O | . | -6.3%[7.66 µM] | .
CN1/C(=C\C(=O)c2cccs2)C(C)(C)c2ccccc21 | ? | -3.3% | ?
CCOc1cc(N(CC)CC)ccc1/C=C(/C#N)c1nc2ccccc2[nH]1 | -6.6% | 3.2% | 2.5%
CCOc1ccc(Cc2nccc3cc(OCC)c(OCC)cc23)cc1OCC | -1.2% | -2.5% | 15.8µM*!
O=C(Cc1c(Cl)cccc1Cl)Nc1ccncc1 | 4.8% | . | 0.2%
SMILES | RORg inh | Luc counter | Gal4-VP16 FLuc
COc1ccc(NS(=O)(=O)c2cn(C)nc2C)cc1 | -0.5% | . | -0.5%
Cc1c(OCC(=O)N2CCC(C(N)=O)CC2)ccc2c1oc(=O)c1ccccc12 | -12.9% | . | 0.6%
COc1ccccc1N=Nc1c(C)n[nH]c1C | -2.9% | . | -7.7%
COc1ccc(-c2nnc(-c3ccc(N)cc3)o2)cc1 | 7.9% | -3.7% | -25.7%
COc1ccc(CNC(=O)CS(=O)CC(=O)O)cc1OC (stereo not given) | 43.4% | 2.6% | 7.3%
COc1ccc(CC(=O)OC2CCCN(C)C2)cc1 (stereo not given) | -37.7% | 0.9% | 0.0%
COc1ccc(-c2nn(-c3ccccc3)cc2/C=C/C(=O)OCC(=O)Nc2ccc(C#N)cc2)cc1 | ? | 1.4% | -14.7%
Cc1cccc(NC(=O)c2nc[nH]c2C(=O)Nc2cccc(C)c2)c1 | 1.41µM* | -1.2% | 2.82µM*
O=C(NCc1ccco1)c1ccc2nc3sc4c(c3c(=O)n2c1)CCCC4 | 4.47µM* | -3.2% | ?
O=C(N/N=C/C(Br)=C/c1ccccc1)c1ccc([N+](=O)[O-])cc1 | 12.6µM* | . | -19.0%
O=C(CN1C(=O)c2ccccc2S1(=O)=O)c1ccc(OC(F)F)cc1 | 12.6µM* | . | 10µM*
Cn1ccnc1SCC(=O)Nc1cccc(S(=O)(=O)N2CCCCCC2)c1 | 5.4% | -1.9% | -4.1%
